Measurements from PubChem BioAssay (Tox21).
Inconclusive results are not listed. The source made the active and inactive calls. Unless noted, calls follow the shape of the dose curve; as a rule, active = well fitted curve in the direction sought with a large enough effect in the repeat runs; inconclusive = weak or mixed curves; inactive = no such curve, though single readings can be large; an effect the other way counts as inactive or inconclusive.

Tests used:
[1] = biological target: Peroxisome proliferator-activated receptor delta (Homo sapiens) (UniProt Q03181); test: qHTS assay to identify small molecule agonists of the peroxisome proliferator-activated receptor delta (PPARd) signaling pathway (AID 743212; calls by dose curve)
Method in brief: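 A PPARd-bla HEK293H line with beta-lactamase under an Upstream Activator Sequence is treated with compounds at 37 C. Substrate loading for 2 h at room temperature precedes the fluorescence measurement.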

[2] = qHTS assay to identify small molecule antagonists of the peroxisome proliferator-activated receptor delta (PPARd) signaling pathway - cell viability counter screen (AID 743213); also: nearly all actives have a fitted effect of over 50% in size
Method in brief: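 Viability counter-screen, qHTS format: PPARd-bla HEK293H, L165041 300 nM final, 17 h compound exposure at 37 C, CellTiter-Glo luminescence after 30 min RT.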

[3] = qHTS assay to identify small molecule antagonists of the farnesoid-X-receptor (FXR) signaling pathway - cell viability counter screen (AID 743221; active = well fitted cell-killing curve with a large enough effect in the repeat runs, not every such curve was filed as active; also: nearly all actives have a fitted effect of over 50% in size)
Method in brief: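 GeneBLAzer FXR-UAS-bla HEK 293T cells, compound plus chenodeoxycholic acid (50 uM final), 16 h at 37 C. CellTiter-Glo added to the same wells after the beta-lactamase read; luminescence read after 30 min at room temperature as viability.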

[4] = biological target: Vitamin D3 receptor (Homo sapiens) (UniProt P11473); test: qHTS assay to identify small molecule agonists of the vitamin D receptor (VDR) signaling pathway (AID 743222; calls by dose curve)
Method in brief: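 VDR-bla cells were seeded, left 4 h, treated with compounds in DMSO for 16 h, incubated 2 h at RT with B/G FRET substrate, and read for fluorescence.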

[5] = biological target: Vitamin D3 receptor (Homo sapiens) (UniProt P11473); test: qHTS assay to identify small molecule antagonists of the vitamin D receptor (VDR) signaling pathway (AID 743223; active = well fitted inhibition curve with a large enough effect in the signal ratio in the repeat runs, not every such curve was filed as active; the % refers to the signal ratio)
Method in brief: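 VDR-bla cells were treated with compound plus 3 nM final 1alpha,25-dihydroxyvitamin D3 for 16 h at 37C. Beta-lactamase reporter read by B/G FRET substrate fluorescence after 2 h at room temperature. qHTS format.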

[6] = qHTS assay to identify small molecule agonists of the vitamin D receptor (VDR) signaling pathway - cell viability counter screen (AID 743224); also: series mostly up to about 63 µM; nearly all actives have a fitted effect of over 50% in size
Method in brief: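 Here cell health was gauged by luminescent ATP detection (CellTiter-Glo, 30 min RT) in VDR-bla cells that had been incubated with test compounds for 16 h at 37C and 5% CO2.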

[7] = qHTS assay to identify small molecule agonists of the farnesoid-X-receptor (FXR) signaling pathway - cell viability counter screen (AID 743218); also: nearly all actives have a fitted effect of over 45% in size
Method in brief: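 After 16 h at 37 C with test compounds, FXR-bla HEK 293T cells were given LiveBLAzer B/G substrate for 2 h at RT and then CellTiter-Glo; luminescence was taken after 30 min.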

[8] = biological target: Bile acid receptor (Homo sapiens) (UniProt Q96RI1); test: qHTS assay to identify small molecule antagonists of the farnesoid-X-receptor (FXR) signaling pathway (AID 743217; active = well fitted inhibition curve with a large enough effect in the signal ratio in the repeat runs, not every such curve was filed as active; the % refers to the signal ratio)
Method in brief: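 In this cell-based antagonist screen, inhibition of CDCA-driven (50 uM final) UAS-beta-lactamase expression in HEK 293T cells was measured by FRET fluorescence following 16 h compound exposure at 37 °C.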

[9] = biological target: Bile acid receptor (Homo sapiens) (UniProt Q96RI1); test: qHTS assay to identify small molecule agonists of the farnesoid-X-receptor (FXR) signaling pathway (AID 743220; active = well fitted activation curve with a large enough effect in the signal ratio in the repeat runs, not every such curve was filed as active; the % refers to the signal ratio)
Method in brief: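 Beta-lactamase reporter under UAS control in GeneBLAzer FXR HEK 293T cells (5000/well) measured with LiveBLAzer FRET substrate after 2 h at room temperature. Compound exposure lasted 16 h at 37C.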

[10] = biological target: Peroxisome proliferator-activated receptor delta (Homo sapiens) (UniProt Q03181); test: qHTS assay to identify small molecule antagonists of the peroxisome proliferator-activated receptor delta (PPARd) signaling pathway (AID 743215; active = well fitted inhibition curve with a large enough effect in the signal ratio in the repeat runs, not every such curve was filed as active; the % refers to the signal ratio;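 also: cells stimulated with agonist L165041 at 300 nM final during compound exposure; series mostly up to about 62 µM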)
Method in brief: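 With L165041 present at 300 nM final, compounds were incubated 17 h at 37 C on PPARd UAS-bla HEK293H cells. A FRET-based beta-lactamase substrate was then applied for 2 h at room temperature and fluorescence intensity recorded.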
% is scaled to controls: 0 for no effect and ±100 for the full control effect.

Sequence of Peroxisome proliferator-activated receptor delta (Homo sapiens) (Q03181 whole entry, looked up): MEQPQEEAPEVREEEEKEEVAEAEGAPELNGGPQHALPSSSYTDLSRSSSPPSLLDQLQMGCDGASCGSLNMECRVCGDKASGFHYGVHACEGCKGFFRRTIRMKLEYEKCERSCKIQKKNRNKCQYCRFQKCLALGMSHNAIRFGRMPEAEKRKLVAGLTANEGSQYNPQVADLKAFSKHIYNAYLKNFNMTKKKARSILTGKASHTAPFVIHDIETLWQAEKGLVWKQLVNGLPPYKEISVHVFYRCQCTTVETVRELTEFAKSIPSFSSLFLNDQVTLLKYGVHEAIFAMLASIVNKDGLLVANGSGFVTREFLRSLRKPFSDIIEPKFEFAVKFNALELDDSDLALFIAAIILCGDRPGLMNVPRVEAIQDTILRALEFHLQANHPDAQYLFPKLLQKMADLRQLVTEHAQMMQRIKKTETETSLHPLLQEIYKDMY
Sequence of Bile acid receptor (Homo sapiens) (Q96RI1 whole entry, looked up): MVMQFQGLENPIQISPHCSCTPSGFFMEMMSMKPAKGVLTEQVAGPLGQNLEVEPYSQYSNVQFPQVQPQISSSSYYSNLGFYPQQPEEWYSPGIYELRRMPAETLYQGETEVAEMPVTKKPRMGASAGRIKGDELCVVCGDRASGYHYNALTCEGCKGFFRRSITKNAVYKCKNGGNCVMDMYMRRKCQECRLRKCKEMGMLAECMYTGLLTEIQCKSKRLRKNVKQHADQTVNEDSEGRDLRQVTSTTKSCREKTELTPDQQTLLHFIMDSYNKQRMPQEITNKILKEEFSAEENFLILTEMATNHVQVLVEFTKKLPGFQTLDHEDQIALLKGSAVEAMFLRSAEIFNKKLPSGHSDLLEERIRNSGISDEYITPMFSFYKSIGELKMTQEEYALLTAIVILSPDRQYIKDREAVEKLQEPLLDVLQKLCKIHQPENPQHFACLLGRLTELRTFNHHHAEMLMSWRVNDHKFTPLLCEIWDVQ
Sequence of Vitamin D3 receptor (Homo sapiens) (P11473 whole entry, looked up): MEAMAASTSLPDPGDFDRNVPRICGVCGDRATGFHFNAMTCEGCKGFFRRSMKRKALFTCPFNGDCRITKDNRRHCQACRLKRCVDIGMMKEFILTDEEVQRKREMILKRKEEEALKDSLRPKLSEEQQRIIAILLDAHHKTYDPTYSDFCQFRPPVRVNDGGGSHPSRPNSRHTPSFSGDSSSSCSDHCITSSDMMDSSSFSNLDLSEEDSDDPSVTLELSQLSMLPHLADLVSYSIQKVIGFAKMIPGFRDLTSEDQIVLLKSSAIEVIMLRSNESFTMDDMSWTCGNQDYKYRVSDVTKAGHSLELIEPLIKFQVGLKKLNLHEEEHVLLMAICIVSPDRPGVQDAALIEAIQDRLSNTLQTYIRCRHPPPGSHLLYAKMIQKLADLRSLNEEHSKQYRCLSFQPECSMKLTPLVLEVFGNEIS

CC1=NN(c2cccc(S(=O)(=O)O)c2)C(=O)C1
inactive: outcome [1] | outcome [2] | outcome [3] | outcome [4] | outcome [5] | outcome [6]

CCCCN(CCC(=O)OCC)C(C)=O
inactive: outcome [1] | outcome [2] | outcome [7] | outcome [3] | outcome [4] | outcome [6]

FB(F)F
inactive: outcome [1] | outcome [2] | outcome [8] | outcome [7] | outcome [9] | outcome [3] | outcome [4] | outcome [5] | outcome [6]

CO/N=C(\C(=O)N[C@@H]1C(=O)N2C(C(=O)O)=C(CSc3nc(=O)c(O)nn3C)CS[C@H]12)c1csc(N)n1
inactive: outcome [1] | outcome [10] | outcome [8] | outcome [7] | outcome [3] | outcome [4] | outcome [5] | outcome [6]

O=S(=O)(O)c1cc(O)c(O)c(S(=O)(=O)O)c1
inactive: outcome [1] | outcome [2] | outcome [8] | outcome [7] | outcome [9] | outcome [3] | outcome [4] | outcome [6]

Cc1ccc(-c2ccccc2C#N)cc1
inactive: outcome [1] | outcome [10] | outcome [8] | outcome [7] | outcome [9] | outcome [3] | outcome [4] | outcome [5] | outcome [6]

C[C@@H]1C[C@H]2[C@@H]3C[C@H](F)C4=CC(=O)C(Cl)=C[C@]4(C)[C@@]3(F)[C@@H](O)C[C@]2(C)[C@@]1(O)C(=O)CO
inactive: outcome [1] | outcome [2] | outcome [8] | outcome [7] | outcome [9] | outcome [6]

Cc1ncc([C@@H](CCCCCCc2ccc3c(n2)NCCC3)CC(=O)O)cn1
inactive: outcome [1] | outcome [2] | outcome [7] | outcome [9] | outcome [3] | outcome [4] | outcome [6]

O=C(c1ccccc1O)c1ccccc1O
inactive: outcome [1] | outcome [2] | outcome [8] | outcome [7] | outcome [9] | outcome [3] | outcome [4] | outcome [5] | outcome [6]

O=C(O)Cc1csc(-c2ccc(Cl)cc2)n1
inactive: outcome [1] | outcome [2] | outcome [3] | outcome [4] | outcome [5] | outcome [6]

Cc1ncc(COP(=O)(O)O)c(C=O)c1O
inactive: outcome [1] | outcome [2] | outcome [7] | outcome [3] | outcome [4] | outcome [5] | outcome [6]

C[N+](C)(CCOc1ccccc1)Cc1cccs1
inactive: outcome [1] | outcome [10] | outcome [7] | outcome [4] | outcome [5] | outcome [6]

CC(C)NNC(=O)c1ccncc1
inactive: outcome [1] | outcome [10] | outcome [7] | outcome [3] | outcome [4] | outcome [5] | outcome [6]

COCCOCC(OC)OC
inactive: outcome [1] | outcome [2] | outcome [8] | outcome [7] | outcome [9] | outcome [3] | outcome [4] | outcome [5] | outcome [6]

CCN1CCOCC1
inactive: outcome [1] | outcome [2] | outcome [8] | outcome [7] | outcome [9] | outcome [3] | outcome [4] | outcome [5] | outcome [6]

CCCC(C)C(=O)OCC (stereo unspecified)
inactive: outcome [1] | outcome [2] | outcome [7] | outcome [3] | outcome [4] | outcome [5] | outcome [6]

CC(=O)OCC(=O)[C@@]1(O)[C@H](C)C[C@H]2[C@@H]3CCC4=CC(=O)C=C[C@]4(C)[C@@]3(F)[C@@H](O)C[C@@]21C
inactive: outcome [1] | outcome [2] | outcome [7] | outcome [3] | outcome [4] | outcome [6]

CN1[C@@H]2CC[C@H]1CC(OC(=O)C(O)c1ccccc1)C2 (stereo partly specified)
inactive: outcome [1] | outcome [2] | outcome [7] | outcome [3] | outcome [4] | outcome [5] | outcome [6]

C=CCCC(=O)O
inactive: outcome [1] | outcome [10] | outcome [7] | outcome [3] | outcome [4] | outcome [6]

O=C(O)CNC(=O)c1ccc(CO)o1
inactive: outcome [1] | outcome [10] | outcome [7] | outcome [3] | outcome [6]

O=C(O)CNC(=O)c1ccccc1
inactive: outcome [1] | outcome [2] | outcome [7] | outcome [3] | outcome [6]

Clc1cc(Cl)cc(Cl)c1
inactive: outcome [1] | outcome [10] | outcome [7] | outcome [3] | outcome [4] | outcome [5] | outcome [6]

CCCO[Si](OCCC)(OCCC)OCCC
inactive: outcome [1] | outcome [10] | outcome [7] | outcome [3] | outcome [4] | outcome [5] | outcome [6]

N[C@H](C(=O)O)[C@@H](O)c1ccc(O)c(O)c1
inactive: outcome [1] | outcome [2] | outcome [8] | outcome [7] | outcome [9] | outcome [4] | outcome [5] | outcome [6]

Cc1coc2ccccc2c1=O
inactive: outcome [1] | outcome [2] | outcome [8] | outcome [7] | outcome [9] | outcome [3] | outcome [4] | outcome [6]

CCCCCCCCCCCCSC
inactive: outcome [1] | outcome [2] | outcome [7] | outcome [9] | outcome [3] | outcome [6]

Cc1cc(C)c(N=Nc2c(O)c(S(=O)(=O)O)cc3cc(S(=O)(=O)O)ccc23)cc1C
inactive: activation [1] 6.93% [at 5.95 µM] | ratio activity, negative = inhibition [10] 0.853% [at 6.26 µM] | viability change, negative = cytotoxic [7] 0.0024% [at 5.95 µM] | activity change, negative = cytotoxicity [3] 0.502% [at 5.95 µM] | activation [4] 0.83% [at 6.01 µM] | activity change, negative = inhibition [5] -3.01% [at 6.95 µM] | activity change, negative = cytotoxicity [6] -8.28% [at 5.95 µM]
